In article PMC7862700, “An all-to-all approach to the identification of sequence-specific readers for epigenetic DNA modifications on cytosine”:

Assays:
Assay in all cases: DAPPL (digital affinity profiling via proximity ligation, sequencing); 10 mM Tris-HCl pH 7.5, 50 mM NaCl, 1 mM DTT, 4% glycerol, room temperature, 30 min; GST-TFs on glutathione beads, 16-mer random dsDNA library, 0.1% formaldehyde crosslink after washing; high values mean tight binding
[1] = target: T1, FEV (Homo sapiens, UniProt Q99581 1-238); settings: protein: recombinant; tags: N-terminal GST; dsDNA, one strand shown
T1 sequence: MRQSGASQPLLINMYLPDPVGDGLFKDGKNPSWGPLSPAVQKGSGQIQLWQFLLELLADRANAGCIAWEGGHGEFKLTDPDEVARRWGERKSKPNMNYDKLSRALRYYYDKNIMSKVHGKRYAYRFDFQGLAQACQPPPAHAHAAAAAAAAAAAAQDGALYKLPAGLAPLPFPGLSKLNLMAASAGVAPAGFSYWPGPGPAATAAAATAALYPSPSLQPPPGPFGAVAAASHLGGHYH
In short: (§1)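 Binding signal is each hexamer's read frequency for a factor divided by its frequency in the tag-only sample. The factors were GST-fused human transcription factors from yeast, captured on glutathione beads, DNA-barcoded and pooled with that sample. Pools were incubated with 200 nmole of a random double-stranded 16-mer DNA library in Tris/NaCl/DTT/glycerol buffer at room temperature for 30 min, then washed, crosslinked with 0.1% formaldehyde, proximity-ligated with BsaI/T4 ligase (1 h, 37 °C), PCR-amplified and sequenced on an Illumina NextSeq500.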

[2] = target: ETV5 (Homo sapiens, UniProt P41161 1-510); settings: protein: recombinant; tags: N-terminal GST; dsDNA, one strand shown
ETV5, sequence (P41161 whole entry): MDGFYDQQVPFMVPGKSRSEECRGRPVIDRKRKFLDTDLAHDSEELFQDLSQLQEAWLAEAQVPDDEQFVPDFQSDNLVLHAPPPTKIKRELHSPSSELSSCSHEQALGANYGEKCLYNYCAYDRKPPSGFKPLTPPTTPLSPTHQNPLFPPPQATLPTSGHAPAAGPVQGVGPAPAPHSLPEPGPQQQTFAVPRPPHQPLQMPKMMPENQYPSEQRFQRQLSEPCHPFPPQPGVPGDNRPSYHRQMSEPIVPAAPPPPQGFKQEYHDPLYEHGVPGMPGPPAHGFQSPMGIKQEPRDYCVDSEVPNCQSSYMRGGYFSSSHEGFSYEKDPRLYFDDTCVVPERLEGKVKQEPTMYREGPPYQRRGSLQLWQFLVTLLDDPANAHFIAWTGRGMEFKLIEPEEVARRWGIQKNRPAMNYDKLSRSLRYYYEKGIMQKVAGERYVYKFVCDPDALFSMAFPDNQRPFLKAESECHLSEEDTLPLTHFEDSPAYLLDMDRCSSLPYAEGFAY
In short: as §1

[3] = target: HSF1 (Homo sapiens, UniProt Q00613 1-529); settings: protein: recombinant; tags: N-terminal GST; chain copies: 3; dsDNA, one strand shown
HSF1, sequence (Q00613 whole entry): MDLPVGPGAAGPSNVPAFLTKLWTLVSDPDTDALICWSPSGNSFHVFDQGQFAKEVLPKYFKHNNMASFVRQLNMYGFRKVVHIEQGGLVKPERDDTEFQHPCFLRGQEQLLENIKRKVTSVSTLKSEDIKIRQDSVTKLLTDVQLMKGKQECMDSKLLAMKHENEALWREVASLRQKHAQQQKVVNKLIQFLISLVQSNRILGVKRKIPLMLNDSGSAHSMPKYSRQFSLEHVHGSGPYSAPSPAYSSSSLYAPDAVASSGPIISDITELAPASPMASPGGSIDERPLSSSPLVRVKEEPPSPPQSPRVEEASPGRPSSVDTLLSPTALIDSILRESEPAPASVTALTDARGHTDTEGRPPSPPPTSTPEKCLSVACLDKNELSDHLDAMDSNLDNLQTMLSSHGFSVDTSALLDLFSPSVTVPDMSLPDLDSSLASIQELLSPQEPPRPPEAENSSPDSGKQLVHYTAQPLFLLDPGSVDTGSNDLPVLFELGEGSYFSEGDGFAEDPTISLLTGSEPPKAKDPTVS
In short: as §1

[4] = target: ELF4 (Homo sapiens, UniProt Q99607 1-663); settings: protein: recombinant; tags: N-terminal GST; dsDNA, one strand shown
ELF4, sequence (Q99607 whole entry): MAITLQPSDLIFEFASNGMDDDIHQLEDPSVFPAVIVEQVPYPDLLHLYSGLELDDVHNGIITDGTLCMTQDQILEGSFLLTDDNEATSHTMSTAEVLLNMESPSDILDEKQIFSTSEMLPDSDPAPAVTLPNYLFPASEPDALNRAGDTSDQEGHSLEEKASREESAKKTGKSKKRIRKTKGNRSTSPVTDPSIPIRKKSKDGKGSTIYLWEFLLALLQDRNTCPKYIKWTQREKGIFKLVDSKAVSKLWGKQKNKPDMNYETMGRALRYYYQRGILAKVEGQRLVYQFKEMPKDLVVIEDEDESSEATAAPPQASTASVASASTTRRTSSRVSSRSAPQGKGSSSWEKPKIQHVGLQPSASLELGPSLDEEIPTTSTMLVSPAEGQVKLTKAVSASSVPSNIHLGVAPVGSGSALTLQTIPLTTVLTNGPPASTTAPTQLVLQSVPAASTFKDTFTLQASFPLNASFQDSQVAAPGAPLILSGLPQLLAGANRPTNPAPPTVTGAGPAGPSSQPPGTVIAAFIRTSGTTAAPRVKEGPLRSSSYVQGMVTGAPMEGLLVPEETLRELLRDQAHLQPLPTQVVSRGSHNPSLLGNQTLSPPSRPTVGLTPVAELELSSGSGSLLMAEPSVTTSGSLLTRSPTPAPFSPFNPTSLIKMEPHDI
In short: as §1

[5] = target: T2, ELK4 (Homo sapiens, UniProt P28324-2 1-405); settings: protein: recombinant; tags: N-terminal GST; dsDNA, one strand shown
T2 sequence: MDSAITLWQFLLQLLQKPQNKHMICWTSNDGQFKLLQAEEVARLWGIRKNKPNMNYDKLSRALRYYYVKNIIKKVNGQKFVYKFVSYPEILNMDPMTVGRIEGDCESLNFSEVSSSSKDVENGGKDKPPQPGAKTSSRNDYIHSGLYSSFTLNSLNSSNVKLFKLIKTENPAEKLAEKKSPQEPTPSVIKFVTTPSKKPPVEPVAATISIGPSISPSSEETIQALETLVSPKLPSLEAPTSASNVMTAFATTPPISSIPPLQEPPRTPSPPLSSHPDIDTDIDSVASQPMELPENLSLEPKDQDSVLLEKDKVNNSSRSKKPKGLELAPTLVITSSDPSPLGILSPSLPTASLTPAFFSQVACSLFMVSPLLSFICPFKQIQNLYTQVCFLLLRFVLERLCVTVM
In short: as §1

[6] = target: T3, ETV2 (Homo sapiens, UniProt O00321 1-342); settings: protein: recombinant; tags: N-terminal GST; dsDNA, one strand shown
T3 sequence: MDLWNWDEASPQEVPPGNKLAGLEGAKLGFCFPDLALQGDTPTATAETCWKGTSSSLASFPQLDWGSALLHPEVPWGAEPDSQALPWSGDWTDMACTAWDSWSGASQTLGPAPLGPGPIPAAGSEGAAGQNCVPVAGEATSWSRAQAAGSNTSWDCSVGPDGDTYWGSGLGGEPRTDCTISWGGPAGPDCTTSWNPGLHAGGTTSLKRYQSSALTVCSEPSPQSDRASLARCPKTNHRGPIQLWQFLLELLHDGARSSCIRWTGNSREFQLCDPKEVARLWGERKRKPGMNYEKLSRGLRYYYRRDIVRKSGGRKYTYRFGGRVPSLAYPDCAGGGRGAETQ
In short: as §1

[7] = target: T4, ELF3 (Homo sapiens, UniProt P78545 1-371); settings: protein: recombinant; tags: N-terminal GST; dsDNA, one strand shown
T4 sequence: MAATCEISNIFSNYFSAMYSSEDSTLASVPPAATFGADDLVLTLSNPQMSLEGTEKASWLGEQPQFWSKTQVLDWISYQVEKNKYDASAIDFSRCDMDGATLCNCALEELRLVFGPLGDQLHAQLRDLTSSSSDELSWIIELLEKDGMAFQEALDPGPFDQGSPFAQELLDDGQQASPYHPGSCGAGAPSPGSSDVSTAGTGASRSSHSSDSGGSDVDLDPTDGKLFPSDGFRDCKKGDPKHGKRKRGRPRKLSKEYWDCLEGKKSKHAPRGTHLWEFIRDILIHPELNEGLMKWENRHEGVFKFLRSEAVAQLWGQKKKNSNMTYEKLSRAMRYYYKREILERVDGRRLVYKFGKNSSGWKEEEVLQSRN
In short: as §1

[8] = target: ETV1 (Homo sapiens, UniProt P50549 1-477); settings: protein: recombinant; tags: N-terminal GST; dsDNA, one strand shown
ETV1, sequence (P50549 whole entry): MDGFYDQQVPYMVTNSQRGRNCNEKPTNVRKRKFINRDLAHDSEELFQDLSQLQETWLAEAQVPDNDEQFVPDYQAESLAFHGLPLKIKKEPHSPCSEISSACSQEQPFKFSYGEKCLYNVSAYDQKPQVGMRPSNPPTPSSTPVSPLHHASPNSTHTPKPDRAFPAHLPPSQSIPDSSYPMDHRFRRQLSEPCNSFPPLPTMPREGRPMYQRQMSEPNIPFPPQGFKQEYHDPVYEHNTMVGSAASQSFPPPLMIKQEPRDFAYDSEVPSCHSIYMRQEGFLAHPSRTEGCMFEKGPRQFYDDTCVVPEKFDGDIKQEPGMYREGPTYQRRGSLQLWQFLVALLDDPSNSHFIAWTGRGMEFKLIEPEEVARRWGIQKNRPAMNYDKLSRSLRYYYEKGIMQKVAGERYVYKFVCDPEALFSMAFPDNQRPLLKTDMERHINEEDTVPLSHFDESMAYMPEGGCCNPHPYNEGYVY
In short: as §1

[9] = target: T5, ERF (Homo sapiens, UniProt P50548 1-548); settings: protein: recombinant; tags: N-terminal GST; dsDNA, one strand shown
T5 sequence: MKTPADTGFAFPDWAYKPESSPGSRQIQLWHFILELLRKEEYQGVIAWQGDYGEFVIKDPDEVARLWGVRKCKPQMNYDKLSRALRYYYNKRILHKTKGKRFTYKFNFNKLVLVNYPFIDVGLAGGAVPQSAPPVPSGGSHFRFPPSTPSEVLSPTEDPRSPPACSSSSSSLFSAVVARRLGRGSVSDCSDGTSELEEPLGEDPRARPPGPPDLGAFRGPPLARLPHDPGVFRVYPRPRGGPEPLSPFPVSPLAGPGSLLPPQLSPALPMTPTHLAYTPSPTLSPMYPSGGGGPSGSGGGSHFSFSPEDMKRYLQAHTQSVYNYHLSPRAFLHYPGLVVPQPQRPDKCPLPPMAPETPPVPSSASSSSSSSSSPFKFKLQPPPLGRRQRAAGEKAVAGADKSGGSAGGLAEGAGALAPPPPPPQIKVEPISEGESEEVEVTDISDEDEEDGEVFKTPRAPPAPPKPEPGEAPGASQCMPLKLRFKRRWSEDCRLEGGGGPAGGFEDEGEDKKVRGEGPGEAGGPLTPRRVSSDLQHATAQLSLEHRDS
In short: as §1

[10] = target: T6, ETV3L (Homo sapiens, UniProt Q6ZN32 1-361); settings: protein: recombinant; tags: N-terminal GST; dsDNA, one strand shown
T6 sequence: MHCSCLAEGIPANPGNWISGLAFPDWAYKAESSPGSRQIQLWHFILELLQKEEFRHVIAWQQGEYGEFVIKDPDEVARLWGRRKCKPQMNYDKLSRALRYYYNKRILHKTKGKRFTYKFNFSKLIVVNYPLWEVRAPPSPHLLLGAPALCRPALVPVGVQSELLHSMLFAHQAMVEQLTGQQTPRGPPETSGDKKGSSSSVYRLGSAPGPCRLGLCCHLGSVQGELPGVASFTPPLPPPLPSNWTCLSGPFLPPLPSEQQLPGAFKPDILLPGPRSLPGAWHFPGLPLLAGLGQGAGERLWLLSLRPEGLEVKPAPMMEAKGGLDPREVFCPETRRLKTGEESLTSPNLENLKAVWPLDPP
In short: as §1

[11] = target: T7, ETS2 (Homo sapiens, UniProt P15036 1-469); settings: protein: recombinant; tags: N-terminal GST; dsDNA, one strand shown
T7 sequence: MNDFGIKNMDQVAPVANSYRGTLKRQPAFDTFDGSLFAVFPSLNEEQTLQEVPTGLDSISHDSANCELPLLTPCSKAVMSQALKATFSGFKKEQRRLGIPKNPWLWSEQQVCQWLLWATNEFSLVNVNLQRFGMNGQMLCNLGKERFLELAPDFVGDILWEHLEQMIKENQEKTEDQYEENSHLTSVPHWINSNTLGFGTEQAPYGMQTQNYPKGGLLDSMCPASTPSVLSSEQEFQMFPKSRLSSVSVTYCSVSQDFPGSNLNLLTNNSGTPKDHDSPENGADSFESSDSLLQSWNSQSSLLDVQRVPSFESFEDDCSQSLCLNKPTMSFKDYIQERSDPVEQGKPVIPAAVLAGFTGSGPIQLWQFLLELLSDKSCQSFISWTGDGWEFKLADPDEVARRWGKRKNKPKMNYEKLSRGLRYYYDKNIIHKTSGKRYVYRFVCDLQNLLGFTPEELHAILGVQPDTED
In short: as §1

[12] = target: T8, SPDEF (Homo sapiens, UniProt O95238 1-335); settings: protein: recombinant; tags: N-terminal GST; dsDNA, one strand shown
T8 sequence: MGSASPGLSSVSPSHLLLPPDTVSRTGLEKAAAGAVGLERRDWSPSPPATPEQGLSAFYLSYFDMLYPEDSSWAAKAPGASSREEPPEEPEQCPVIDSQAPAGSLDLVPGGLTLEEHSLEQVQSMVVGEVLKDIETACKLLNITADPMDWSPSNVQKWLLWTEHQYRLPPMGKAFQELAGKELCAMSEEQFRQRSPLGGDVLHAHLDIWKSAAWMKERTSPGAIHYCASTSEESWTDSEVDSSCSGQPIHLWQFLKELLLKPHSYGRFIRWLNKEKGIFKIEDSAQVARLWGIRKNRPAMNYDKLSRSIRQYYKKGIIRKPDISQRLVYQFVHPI
In short: as §1

[13] = target: T9, ETV7 (Homo sapiens, UniProt Q9Y603 1-341); settings: protein: recombinant; tags: N-terminal GST; dsDNA, one strand shown
T9 sequence: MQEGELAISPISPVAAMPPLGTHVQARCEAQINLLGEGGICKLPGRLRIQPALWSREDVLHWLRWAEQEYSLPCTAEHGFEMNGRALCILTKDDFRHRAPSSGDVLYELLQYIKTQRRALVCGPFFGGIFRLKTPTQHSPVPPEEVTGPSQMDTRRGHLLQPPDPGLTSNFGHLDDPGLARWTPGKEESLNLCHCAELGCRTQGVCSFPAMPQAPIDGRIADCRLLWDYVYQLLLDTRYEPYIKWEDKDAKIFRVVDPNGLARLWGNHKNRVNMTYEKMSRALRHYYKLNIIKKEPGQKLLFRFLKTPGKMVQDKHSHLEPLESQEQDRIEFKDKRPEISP
In short: as §1

[14] = target: T10, ELF5 (Homo sapiens, UniProt Q9UKW6-2 1-255); settings: protein: recombinant; tags: N-terminal GST; dsDNA, one strand shown
T10 sequence: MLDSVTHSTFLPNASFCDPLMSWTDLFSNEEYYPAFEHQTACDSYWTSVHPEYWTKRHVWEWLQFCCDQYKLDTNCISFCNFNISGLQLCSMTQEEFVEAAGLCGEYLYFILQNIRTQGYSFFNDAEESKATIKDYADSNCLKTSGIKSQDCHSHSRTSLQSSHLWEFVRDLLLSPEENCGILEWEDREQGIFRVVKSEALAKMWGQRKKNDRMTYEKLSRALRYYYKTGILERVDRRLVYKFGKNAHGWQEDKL
In short: as §1

[15] = target: T11, ETV3 (Homo sapiens, UniProt P41162-2 1-143); settings: protein: recombinant; tags: N-terminal GST; dsDNA, one strand shown
T11 sequence: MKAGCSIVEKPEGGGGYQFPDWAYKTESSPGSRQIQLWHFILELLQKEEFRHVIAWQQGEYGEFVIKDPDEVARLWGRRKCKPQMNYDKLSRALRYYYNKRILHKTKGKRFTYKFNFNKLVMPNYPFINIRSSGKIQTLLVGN
In short: as §1

[16] = target: ETV6 (Homo sapiens, UniProt P41212 1-452); settings: protein: recombinant; tags: N-terminal GST; dsDNA, one strand shown
ETV6, sequence (P41212 whole entry): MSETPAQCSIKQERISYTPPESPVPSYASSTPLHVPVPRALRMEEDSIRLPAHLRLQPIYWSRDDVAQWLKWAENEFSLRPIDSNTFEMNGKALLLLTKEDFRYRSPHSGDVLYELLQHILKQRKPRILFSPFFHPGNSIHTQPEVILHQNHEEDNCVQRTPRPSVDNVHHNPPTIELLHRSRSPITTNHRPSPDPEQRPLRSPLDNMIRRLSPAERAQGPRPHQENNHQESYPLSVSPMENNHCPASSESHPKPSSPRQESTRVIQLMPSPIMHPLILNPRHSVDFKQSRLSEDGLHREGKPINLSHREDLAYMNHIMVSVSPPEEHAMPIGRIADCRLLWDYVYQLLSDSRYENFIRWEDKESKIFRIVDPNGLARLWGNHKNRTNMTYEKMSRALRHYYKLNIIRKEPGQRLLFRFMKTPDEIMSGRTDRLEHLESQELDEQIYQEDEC
In short: as §1

[17] = target: CRX (Homo sapiens, UniProt O43186 1-299); settings: protein: recombinant; tags: N-terminal GST; dsDNA, one strand shown
CRX, sequence (O43186 whole entry): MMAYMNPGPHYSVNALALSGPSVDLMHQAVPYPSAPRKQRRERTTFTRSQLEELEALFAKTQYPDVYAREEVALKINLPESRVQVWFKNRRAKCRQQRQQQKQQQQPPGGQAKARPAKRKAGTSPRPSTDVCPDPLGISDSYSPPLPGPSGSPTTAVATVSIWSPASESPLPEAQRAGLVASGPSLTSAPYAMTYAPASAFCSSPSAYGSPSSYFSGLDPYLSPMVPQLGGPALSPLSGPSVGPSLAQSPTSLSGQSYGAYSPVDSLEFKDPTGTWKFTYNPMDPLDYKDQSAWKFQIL
In short: as §1

Sequence	binding signal [1]	binding signal [2]	binding signal [3]	binding signal [4]	binding signal [5]	binding signal [6]	binding signal [7]	binding signal [8]	binding signal [9]	binding signal [10]	binding signal [11]	binding signal [12]	binding signal [13]	binding signal [14]	binding signal [15]	binding signal [16]	binding signal [17]
TGACGA	1.05 fold enrichment (6-mer frequency, TF over GST control)	1.13 fold enrichment (6-mer frequency, TF over GST control)	1.01 fold enrichment (6-mer frequency, TF over GST control)	1.11 fold enrichment (6-mer frequency, TF over GST control)	1.18 fold enrichment (6-mer frequency, TF over GST control)	1.15 fold enrichment (6-mer frequency, TF over GST control)	1.08 fold enrichment (6-mer frequency, TF over GST control)	1.04 fold enrichment (6-mer frequency, TF over GST control)	1.14 fold enrichment (6-mer frequency, TF over GST control)	1.07 fold enrichment (6-mer frequency, TF over GST control)	1.17 fold enrichment (6-mer frequency, TF over GST control)	1 fold enrichment (6-mer frequency, TF over GST control)	1.11 fold enrichment (6-mer frequency, TF over GST control)	1.04 fold enrichment (6-mer frequency, TF over GST control)	1.09 fold enrichment (6-mer frequency, TF over GST control)	1.16 fold enrichment (6-mer frequency, TF over GST control)	–
AGCATC	1.07 fold enrichment (6-mer frequency, TF over GST control)	1.03 fold enrichment (6-mer frequency, TF over GST control)	1.02 fold enrichment (6-mer frequency, TF over GST control)	1.02 fold enrichment (6-mer frequency, TF over GST control)	–	–	–	1.08 fold enrichment (6-mer frequency, TF over GST control)	–	1.02 fold enrichment (6-mer frequency, TF over GST control)	1.09 fold enrichment (6-mer frequency, TF over GST control)	1.27 fold enrichment (6-mer frequency, TF over GST control)	–	1.08 fold enrichment (6-mer frequency, TF over GST control)	1.07 fold enrichment (6-mer frequency, TF over GST control)	1.03 fold enrichment (6-mer frequency, TF over GST control)	–
ATCGCT	1.06 fold enrichment (6-mer frequency, TF over GST control)	1.07 fold enrichment (6-mer frequency, TF over GST control)	1.08 fold enrichment (6-mer frequency, TF over GST control)	1.15 fold enrichment (6-mer frequency, TF over GST control)	1.06 fold enrichment (6-mer frequency, TF over GST control)	–	1.05 fold enrichment (6-mer frequency, TF over GST control)	1.08 fold enrichment (6-mer frequency, TF over GST control)	1.06 fold enrichment (6-mer frequency, TF over GST control)	1.05 fold enrichment (6-mer frequency, TF over GST control)	1.1 fold enrichment (6-mer frequency, TF over GST control)	1.04 fold enrichment (6-mer frequency, TF over GST control)	1.03 fold enrichment (6-mer frequency, TF over GST control)	1.05 fold enrichment (6-mer frequency, TF over GST control)	1.05 fold enrichment (6-mer frequency, TF over GST control)	1.04 fold enrichment (6-mer frequency, TF over GST control)	1.19 fold enrichment (6-mer frequency, TF over GST control)
